Measured values published in PubChem BioAssay (NCATS).
Results filed as inconclusive are left out. A call without a number means that no potency is given here. Calls of active or inactive are those of the source. Calls follow the shape of the dose curve; as a rule, active = well fitted curve in the direction sought with a large enough effect; inconclusive = small, poorly fitted or top-dose-only effect, or another doubt; inactive = no such curve, though single readings can be large; an effect the other way counts as inactive or inconclusive.

The compounds below were run against Cytochrome P450 3A4 (Homo sapiens) (UniProt P08684) (assay: qHTS Assay for Inhibitors and Substrates of Cytochrome P450 3A4 (AID 884; also: potency is read from the fitted curve at half-maximal effect; nearly all actives have a fitted effect of over 50% in size)). Settings: recombinant CYP3A4, Luciferin-PPXE luminescence; series mostly up to 57.1 µM.
Outline: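 20 nM human CYP3A4 with 25 uM Luciferin-PPXE (at KM) in 200 mM KPO4, preincubated 10 min with compound; NADPH regeneration started a 60 min RT reaction. Luciferin detected by luminescence, normalized to 57 uM ketoconazole as full inhibition.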

Chain of Cytochrome P450 3A4 (Homo sapiens) (P08684 whole entry, looked up): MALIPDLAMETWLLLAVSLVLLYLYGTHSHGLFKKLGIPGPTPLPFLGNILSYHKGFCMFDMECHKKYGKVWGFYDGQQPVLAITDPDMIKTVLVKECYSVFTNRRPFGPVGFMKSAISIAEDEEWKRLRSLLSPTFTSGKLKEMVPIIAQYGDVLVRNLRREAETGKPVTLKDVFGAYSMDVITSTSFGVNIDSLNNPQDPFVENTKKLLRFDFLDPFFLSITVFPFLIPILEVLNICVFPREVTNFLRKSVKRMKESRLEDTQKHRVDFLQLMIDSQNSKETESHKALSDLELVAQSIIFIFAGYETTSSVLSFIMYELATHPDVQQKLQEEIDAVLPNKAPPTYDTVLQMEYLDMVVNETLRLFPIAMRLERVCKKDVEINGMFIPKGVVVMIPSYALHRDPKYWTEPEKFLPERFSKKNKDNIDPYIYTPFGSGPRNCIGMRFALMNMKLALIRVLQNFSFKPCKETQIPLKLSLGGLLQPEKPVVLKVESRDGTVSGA

SMILES | Potency
COc1ccc2ccc(=O)oc2c1CC=C(C)C | 15.8 µM (active)
Nc1nc(OCc2ccccc2)c2[nH]cnc2n1 | 7.94 µM (active)
COc1c2ccoc2cc2oc(=O)ccc12 | 10 µM (active)
O=c1c2ccccc2oc2ccccc12 | 12.6 µM (active)

The compounds below were run against Cytochrome P450 3A4 (Homo sapiens) (UniProt P08684) (assay: qHTS Assay for Activators of Cytochrome P450 3A4 (AID 885; also: nearly all actives have a fitted effect of over 65% in size)). Settings: recombinant CYP3A4, Luciferin-PPXE luminescence, 60 min; series mostly up to 57.1 µM.
Outline: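 Quantitative HTS format: compounds preincubated with 20nM human CYP3A4 and Luciferin-PPXE substrate at KM, reaction started by NADPH regeneration, stopped after 60 min, luciferase luminescence read 20 min later.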

SMILES | Potency
COc1ccc2ccc(=O)oc2c1CC=C(C)C | inactive
Nc1nc(OCc2ccccc2)c2[nH]cnc2n1 | inactive
COc1c2ccoc2cc2oc(=O)ccc12 | inactive
O=c1c2ccccc2oc2ccccc12 | inactive

Each compound was assayed against Cytochrome P450 2C19 (Homo sapiens) (UniProt P33261) (assay: qHTS Assay for Inhibitors and Substrates of Cytochrome P450 2C19 (AID 899; also: potency is read from the fitted curve at half-maximal effect; nearly all actives have a fitted effect of over 60% in size)). Settings: recombinant CYP2C19, luciferin-H EGE luminescence; series mostly up to 57.1 µM.
Outline: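 Luminescent read-out of luciferin formed from Luciferin-H EGE (10uM, equal to KM). Enzyme 5nM in 50mM KPO4; compound added, 10 min at 37C, then NADPH regenerating system for 60 min at 37C. Full inhibition defined by 57uM ketoconazole.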

Chain of Cytochrome P450 2C19 (Homo sapiens) (P33261 whole entry, looked up): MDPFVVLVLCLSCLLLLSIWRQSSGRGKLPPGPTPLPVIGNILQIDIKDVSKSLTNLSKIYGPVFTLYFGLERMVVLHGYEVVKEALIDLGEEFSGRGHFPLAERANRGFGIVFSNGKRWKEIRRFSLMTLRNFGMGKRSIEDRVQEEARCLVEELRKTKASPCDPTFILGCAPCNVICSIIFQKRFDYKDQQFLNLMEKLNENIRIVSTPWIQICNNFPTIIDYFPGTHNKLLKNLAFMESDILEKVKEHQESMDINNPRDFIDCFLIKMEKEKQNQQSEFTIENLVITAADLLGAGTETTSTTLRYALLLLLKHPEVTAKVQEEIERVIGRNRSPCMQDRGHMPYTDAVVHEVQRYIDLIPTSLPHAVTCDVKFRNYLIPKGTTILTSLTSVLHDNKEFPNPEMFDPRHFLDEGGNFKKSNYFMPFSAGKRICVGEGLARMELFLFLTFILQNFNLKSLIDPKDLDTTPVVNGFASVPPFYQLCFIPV

SMILES | Potency
Nc1nc(OCc2ccccc2)c2[nH]cnc2n1 | 6.31 µM (active)
COc1c2ccoc2cc2oc(=O)ccc12 | 3.16 µM (active)
CN(N=O)C(=O)N[C@H]1C(O)OC(CO)[C@@H](O)[C@H]1O (some centres not stated) | 7.94 µM (active)

Each compound was assayed against Alpha-galactosidase (Coffea arabica) (UniProt Q42656) (assay: Counterscreen for Glucocerebrosidase Inhibitors: qHTS Assay for Coffee Bean alpha-Galactosidase at pH 4.5 (AID 957)). Settings: purified coffee bean alpha-galactosidase, fluorogenic substrate; series mostly up to 76.9 µM.
Outline: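 AC50 values derive from Hill-equation modeling of concentration-response data, normalized to no-enzyme and full-activity controls. The pH 4.5 citrate assay used 2 nM coffee bean enzyme and 80 uM fluorogenic substrate for 20 min.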

Chain of Alpha-galactosidase (Coffea arabica) (Q42656 whole entry, looked up): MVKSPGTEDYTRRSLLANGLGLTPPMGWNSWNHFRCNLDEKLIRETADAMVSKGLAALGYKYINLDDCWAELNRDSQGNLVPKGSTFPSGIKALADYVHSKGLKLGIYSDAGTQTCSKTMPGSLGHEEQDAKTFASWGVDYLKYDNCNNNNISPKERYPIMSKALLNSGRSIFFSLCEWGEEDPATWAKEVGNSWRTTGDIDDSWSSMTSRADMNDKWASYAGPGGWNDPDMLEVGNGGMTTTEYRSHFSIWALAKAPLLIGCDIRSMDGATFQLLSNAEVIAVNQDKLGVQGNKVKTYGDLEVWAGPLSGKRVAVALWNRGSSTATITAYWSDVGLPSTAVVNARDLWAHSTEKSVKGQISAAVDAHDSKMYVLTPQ

SMILES | outcome
Cc1cc(NC(=O)Nc2ccc3c(ccn3C)c2)sn1 | inactive
O=Nc1c(-c2c(O)[nH]c3cc(Br)ccc23)[nH]c2ccccc12 | inactive
COc1ccc(CCN(C)CCc2ccc(OC)c(OC)c2)cc1OC | inactive
N#C/C(=C\c1ccc(O)c(O)c1)C(=O)NCCc1ccccc1 | inactive
CCN(CC)CCCCCCCCOC(=O)c1cc(OC)c(OC)c(OC)c1 | inactive
Brc1ccc([C@H]2CN3CCSC3=N2)cc1 | inactive
Nc1nc(OCc2ccccc2)c2[nH]cnc2n1 | inactive
NC[C@@H]1O[C@H](C23CC4CC(CC(C4)C2)C3)Cc2c1ccc(O)c2O | inactive
Nc1ncnc2c1ncn2C1CCCC1 | inactive
Clc1nccc2c1ccc1ccccc12 | inactive
C=C[C@H]1CN2CC[C@@H]1C[C@@H]2[C@@H](O)c1ccnc2ccc(OC)cc12 | inactive
